Source: ChEMBL document CHEMBL3988442, “University of Dundee, Small-Polar-MMV Screening Library” (2021)
Values joined by “and” are separate entries in the source; they are usually repeats but may differ in a detail not shown here. Equal values may be shown once. For some assays here: Measured potencies and affinities stand elsewhere.

Legend:
Set-up in all cases: scale not given: direction of the effect not stated beside the values
[1] = molecular target: Protein translocase subunit SecA (Escherichia coli (strain K12)) (UniProt P10408); experiment: Assay to Identify E. coli SecA ATPase Inhibitors; type: functional; conditions: 30 µM
Protein translocase subunit SecA (Escherichia coli (strain K12)), sequence (P10408 whole entry): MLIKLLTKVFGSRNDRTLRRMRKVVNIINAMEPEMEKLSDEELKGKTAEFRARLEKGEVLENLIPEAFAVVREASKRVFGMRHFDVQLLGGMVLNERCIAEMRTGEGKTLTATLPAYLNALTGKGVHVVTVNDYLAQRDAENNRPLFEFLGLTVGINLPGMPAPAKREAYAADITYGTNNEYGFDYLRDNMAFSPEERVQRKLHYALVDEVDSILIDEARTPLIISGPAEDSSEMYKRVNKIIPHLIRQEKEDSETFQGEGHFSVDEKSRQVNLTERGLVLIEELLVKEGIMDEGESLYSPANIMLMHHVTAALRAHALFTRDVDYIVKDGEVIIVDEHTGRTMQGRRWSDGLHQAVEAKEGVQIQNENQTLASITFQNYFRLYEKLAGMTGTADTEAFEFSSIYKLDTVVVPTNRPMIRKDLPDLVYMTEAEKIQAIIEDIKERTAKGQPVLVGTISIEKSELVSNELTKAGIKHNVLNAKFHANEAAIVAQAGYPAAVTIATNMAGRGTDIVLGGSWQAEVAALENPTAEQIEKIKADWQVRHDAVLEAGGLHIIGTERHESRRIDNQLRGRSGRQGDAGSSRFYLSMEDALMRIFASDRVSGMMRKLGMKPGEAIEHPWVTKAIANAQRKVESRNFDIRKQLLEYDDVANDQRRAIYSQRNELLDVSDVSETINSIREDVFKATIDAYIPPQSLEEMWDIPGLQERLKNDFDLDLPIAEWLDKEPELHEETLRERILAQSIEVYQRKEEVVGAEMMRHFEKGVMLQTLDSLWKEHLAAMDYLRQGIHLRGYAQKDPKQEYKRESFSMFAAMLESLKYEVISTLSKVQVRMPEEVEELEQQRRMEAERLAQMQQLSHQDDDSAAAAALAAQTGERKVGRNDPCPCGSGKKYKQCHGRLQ

[2] = molecular target: T1, Ubiquitin-activating enzyme e1, putative (Leishmania donovani (strain BPK282A1)) (UniProt E9BSI1); experiment: Leishmania donovani Ubiquitin Activating Enzyme (LdE1); type: functional; conditions: 30 µM
T1 sequence (whole entry): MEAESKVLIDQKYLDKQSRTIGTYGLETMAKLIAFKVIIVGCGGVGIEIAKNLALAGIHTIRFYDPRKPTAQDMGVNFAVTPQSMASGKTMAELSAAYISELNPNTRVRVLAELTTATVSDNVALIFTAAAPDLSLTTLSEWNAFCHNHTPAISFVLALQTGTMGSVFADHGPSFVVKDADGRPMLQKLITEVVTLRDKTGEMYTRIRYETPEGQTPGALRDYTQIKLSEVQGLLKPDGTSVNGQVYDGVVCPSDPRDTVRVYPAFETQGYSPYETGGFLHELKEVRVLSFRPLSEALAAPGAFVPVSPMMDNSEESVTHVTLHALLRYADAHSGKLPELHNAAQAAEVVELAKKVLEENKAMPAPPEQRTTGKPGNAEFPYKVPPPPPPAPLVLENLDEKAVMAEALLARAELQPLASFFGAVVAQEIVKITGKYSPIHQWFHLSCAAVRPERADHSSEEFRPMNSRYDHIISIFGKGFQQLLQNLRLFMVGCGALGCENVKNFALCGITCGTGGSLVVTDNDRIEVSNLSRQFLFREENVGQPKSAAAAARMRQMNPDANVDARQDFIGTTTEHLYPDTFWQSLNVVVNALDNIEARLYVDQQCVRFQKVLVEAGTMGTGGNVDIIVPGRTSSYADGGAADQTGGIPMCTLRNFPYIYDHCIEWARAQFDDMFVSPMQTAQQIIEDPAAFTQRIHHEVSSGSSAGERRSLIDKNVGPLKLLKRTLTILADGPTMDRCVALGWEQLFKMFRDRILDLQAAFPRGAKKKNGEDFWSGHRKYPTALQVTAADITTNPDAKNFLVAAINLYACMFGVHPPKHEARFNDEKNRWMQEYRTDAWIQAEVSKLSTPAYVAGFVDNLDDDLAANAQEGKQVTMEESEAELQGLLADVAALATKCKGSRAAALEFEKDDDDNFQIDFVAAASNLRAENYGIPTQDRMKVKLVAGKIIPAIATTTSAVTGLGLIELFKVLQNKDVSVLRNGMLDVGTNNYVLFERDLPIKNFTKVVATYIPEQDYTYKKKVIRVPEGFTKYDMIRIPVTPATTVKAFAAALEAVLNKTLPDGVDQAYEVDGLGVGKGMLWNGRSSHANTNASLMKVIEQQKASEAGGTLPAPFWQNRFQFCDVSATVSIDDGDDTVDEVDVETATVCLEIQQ

[3] = molecular target: AMP-activated protein kinase, AMPK (Homo sapiens) (UniProt P54646+O43741+P54619+Q9UGJ0+Q9Y478+Q13131+Q9UGI9); experiment: AMP-dependent Kinase enzyme assay. An in vitro enzyme assay that detects ADP turnover that is directly proportional to AMPK activity. This uses naive AMPK that is activated during the assay with MK-8722; type: functional; conditions: 30 µM
[4] = molecular target: Sialic acid-binding Ig-like lectin 9 (Homo sapiens) (UniProt Q9Y336); experiment: Hs-Siglec9 ALPHAscreen SOP 20170721; conditions: 10 µM
Sialic acid-binding Ig-like lectin 9 (Homo sapiens), sequence (Q9Y336 whole entry): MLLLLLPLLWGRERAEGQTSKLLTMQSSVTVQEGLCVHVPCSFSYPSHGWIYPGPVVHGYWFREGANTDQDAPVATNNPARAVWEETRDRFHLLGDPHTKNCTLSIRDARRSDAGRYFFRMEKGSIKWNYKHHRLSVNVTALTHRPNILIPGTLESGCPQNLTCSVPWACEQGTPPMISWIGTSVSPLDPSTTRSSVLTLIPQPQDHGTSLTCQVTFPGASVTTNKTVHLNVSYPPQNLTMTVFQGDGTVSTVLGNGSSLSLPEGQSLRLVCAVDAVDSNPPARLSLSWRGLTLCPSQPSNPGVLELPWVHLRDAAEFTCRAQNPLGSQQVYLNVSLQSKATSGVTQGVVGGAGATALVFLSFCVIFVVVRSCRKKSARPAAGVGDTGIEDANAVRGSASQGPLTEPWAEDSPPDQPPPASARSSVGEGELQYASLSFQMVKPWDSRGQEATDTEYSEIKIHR

Trypanosoma cruzi = experiment: Trypanosoma cruzi phosphomannomutase and mannose-1-phosphate guanylyltransferase assay; type: functional; conditions: 10 µM
[5] = molecular target: T2, Arginase-2, mitochondrial (Homo sapiens) (UniProt P78540); experiment: in vitro enzyme assay to detect the production of urea directly proportional to the activity of Arginase II; type: functional; conditions: 33.3 µM; note: in the data most compounds retested in dose-response had high values
T2 sequence (whole entry): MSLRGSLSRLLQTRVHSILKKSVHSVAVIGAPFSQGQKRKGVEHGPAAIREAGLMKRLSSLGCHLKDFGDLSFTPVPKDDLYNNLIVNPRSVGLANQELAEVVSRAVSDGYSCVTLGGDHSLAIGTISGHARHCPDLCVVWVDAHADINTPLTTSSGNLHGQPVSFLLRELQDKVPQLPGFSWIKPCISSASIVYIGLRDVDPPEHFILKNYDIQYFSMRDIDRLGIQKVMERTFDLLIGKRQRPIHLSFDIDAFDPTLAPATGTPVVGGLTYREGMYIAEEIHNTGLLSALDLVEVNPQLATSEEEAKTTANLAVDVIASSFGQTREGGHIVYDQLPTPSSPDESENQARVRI

N/A = experiment: Trypanosoma cruzi proteasome luciferase counter-screen; type: functional; conditions: 9.37 µM
Homo sapiens = species on record: Homo sapiens; experiment: To identify inhibition of the IFN signalling (Jak-Stat) pathway via expression of an eGFP reporter gene under the control of an IFN-stimulated response element (ISRE) containing MxA promoter.; type: functional; conditions: 30 µM
[6] = molecular target: T3, Tyrosyl-tRNA synthetase, putative (Trypanosoma cruzi (strain CL Brener)) (UniProt Q4DSP6); experiment: Trypanosoma cruzi tyrosyl tRNA synthetase (TcYRS) _High Tyrosine SOP; type: functional; conditions: 30 µM; note: in the data most compounds retested in dose-response had high values
T3 sequence (whole entry): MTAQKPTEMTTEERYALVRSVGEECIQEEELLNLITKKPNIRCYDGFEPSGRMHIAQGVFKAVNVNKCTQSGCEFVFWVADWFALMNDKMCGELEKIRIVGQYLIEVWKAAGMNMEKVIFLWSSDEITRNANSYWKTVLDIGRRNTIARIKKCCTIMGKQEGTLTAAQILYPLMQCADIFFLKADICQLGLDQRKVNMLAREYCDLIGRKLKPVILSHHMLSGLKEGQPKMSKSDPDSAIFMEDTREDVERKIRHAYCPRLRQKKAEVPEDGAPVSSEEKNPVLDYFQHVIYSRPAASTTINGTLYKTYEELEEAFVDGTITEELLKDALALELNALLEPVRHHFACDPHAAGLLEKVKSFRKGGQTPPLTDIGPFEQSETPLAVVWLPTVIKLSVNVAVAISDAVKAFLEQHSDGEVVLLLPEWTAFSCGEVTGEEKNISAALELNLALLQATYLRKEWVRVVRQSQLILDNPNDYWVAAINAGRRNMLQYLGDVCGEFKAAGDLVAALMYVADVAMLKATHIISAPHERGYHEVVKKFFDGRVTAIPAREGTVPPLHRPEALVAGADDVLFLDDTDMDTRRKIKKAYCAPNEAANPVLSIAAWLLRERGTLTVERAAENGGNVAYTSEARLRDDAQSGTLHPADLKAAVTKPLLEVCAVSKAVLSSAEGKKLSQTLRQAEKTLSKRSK

[7] = molecular target: T3, Tyrosyl-tRNA synthetase, putative (Trypanosoma cruzi (strain CL Brener)); experiment: Trypanosoma cruzi tyrosyl tRNA synthetase (TcYRS) SOP; type: functional; conditions: 30 µM
[8] = molecular target: Chromo domain-containing protein 1 (Saccharomyces cerevisiae (strain ATCC 204508 / S288c) (Baker's yeast)) (UniProt P32657); experiment: ScCHD-1 Enzyme Inhibition Assay; type: functional; conditions: 30 µM; note: in the data most compounds retested in dose-response had high values
Chromo domain-containing protein 1 (Saccharomyces cerevisiae (strain ATCC 204508 / S288c) (Baker's yeast)), sequence (P32657 whole entry, the tested form may be a part): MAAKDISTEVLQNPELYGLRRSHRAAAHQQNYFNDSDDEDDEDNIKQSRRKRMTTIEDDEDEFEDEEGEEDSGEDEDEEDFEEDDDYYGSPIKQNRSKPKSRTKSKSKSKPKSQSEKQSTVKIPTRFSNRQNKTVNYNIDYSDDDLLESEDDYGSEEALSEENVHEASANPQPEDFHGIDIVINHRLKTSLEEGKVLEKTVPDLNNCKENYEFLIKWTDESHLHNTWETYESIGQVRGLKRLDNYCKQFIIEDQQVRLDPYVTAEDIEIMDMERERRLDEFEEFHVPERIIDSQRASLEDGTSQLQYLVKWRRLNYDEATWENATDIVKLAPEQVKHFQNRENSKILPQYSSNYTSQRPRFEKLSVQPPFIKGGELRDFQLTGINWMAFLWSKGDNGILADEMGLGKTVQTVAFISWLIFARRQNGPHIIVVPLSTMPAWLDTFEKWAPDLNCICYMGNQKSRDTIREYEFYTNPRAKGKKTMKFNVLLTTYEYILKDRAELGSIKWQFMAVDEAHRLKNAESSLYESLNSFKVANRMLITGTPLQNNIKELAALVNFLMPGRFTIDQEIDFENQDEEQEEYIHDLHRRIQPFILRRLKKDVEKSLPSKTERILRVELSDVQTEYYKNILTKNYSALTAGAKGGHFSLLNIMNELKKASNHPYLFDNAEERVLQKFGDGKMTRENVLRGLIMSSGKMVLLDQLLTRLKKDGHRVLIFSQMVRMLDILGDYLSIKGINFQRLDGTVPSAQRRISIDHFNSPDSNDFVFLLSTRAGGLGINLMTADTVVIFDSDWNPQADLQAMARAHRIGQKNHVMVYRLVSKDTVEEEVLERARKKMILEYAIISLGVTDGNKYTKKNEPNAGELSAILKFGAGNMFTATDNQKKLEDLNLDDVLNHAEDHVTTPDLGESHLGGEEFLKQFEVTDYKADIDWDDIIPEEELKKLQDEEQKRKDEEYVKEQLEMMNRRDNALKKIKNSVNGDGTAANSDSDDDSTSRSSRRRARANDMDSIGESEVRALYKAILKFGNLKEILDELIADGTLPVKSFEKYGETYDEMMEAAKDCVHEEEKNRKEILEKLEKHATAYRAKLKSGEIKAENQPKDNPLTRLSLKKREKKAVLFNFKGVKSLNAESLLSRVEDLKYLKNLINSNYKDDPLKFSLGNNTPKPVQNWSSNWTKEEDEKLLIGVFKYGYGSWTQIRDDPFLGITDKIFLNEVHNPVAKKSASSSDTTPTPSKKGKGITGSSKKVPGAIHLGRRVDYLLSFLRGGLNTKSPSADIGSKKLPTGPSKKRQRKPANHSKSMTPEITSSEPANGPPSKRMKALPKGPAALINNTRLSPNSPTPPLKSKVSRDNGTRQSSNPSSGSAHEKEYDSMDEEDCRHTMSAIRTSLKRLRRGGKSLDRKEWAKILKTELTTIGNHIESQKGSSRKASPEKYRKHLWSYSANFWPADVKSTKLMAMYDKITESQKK

[9] = molecular target: T4, Proteasome subunit beta (Trypanosoma cruzi) (UniProt O96673); experiment: Trypanosoma cruzi proteasome chymotrypsin-like activity (TcProtChymo) assay.; note: in the data most compounds retested in dose-response had high values; type: functional; conditions: 9.37 µM
T4 sequence (whole entry): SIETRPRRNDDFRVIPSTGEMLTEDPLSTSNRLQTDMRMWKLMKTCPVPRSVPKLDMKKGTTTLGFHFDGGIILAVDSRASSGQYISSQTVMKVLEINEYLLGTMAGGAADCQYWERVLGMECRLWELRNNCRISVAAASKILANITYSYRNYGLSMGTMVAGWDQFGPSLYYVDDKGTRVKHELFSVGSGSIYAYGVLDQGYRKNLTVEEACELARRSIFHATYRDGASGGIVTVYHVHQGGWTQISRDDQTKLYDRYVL

| SMILES | Percent Effect [1] [%] | Percent Effect [2] [%] | Percent Effect [3] [%] | Percent Effect [4] [%] | Percent Effect (Trypanosoma cruzi) [%] | Percent Effect [5] [%] | Percent Effect (N/A) | Percent Effect (Homo sapiens) [%] | Percent Effect [6] [%] | Percent Effect [7] [%] | Percent Effect [8] [%] | Percent Effect [9] [%] |
| --- | --- | --- | --- | --- | --- | --- | --- | --- | --- | --- | --- | --- |
| Cc1nc(CN2CCCN(CC(=O)Nc3cccnc3)CC2)no1 | -3.59 | 18.2 | 4.53 | -8.79 | -0.294 | 4.84 | 15.2% and 14.2% | 23.7 | 5.71 | 9.41 | -14 |  |
| CNC(=O)CS(=O)(=O)Cc1coc(-c2ccc(F)cc2)n1 | -2.82 | 5.41 | -2.17 | 1.48 | 3.67 | 2.38 |  | -3.27 | 5.82 | 12.2 | -1.98 | 7.59 |
| O=C(Cn1nc(-c2cccs2)ccc1=O)N1CCCCCC1 | -3.74 | -1.33 | 5.86 | 8.95 | 1.77 | -10.4 |  | 9 | 1.06 | 7.69 | -3.49 | 7.21 |
| COc1cccc(CN2CCC(c3cc(O)nc(C)n3)C2)c1 (stereo unspecified) | -3.18 | 12.2 | 6.93 | 3.66 | 2.37 | -3.02 |  | 29.9 | 6.45 | 14.3 | -5.62 | 11.7 |
| CCC(=O)Nc1nnc(CCCOc2ccccc2)s1 | -6.68 | -1.33 | 6.74 | 2.25 | 1.77 | -9.68 |  | -7.47 | 7.41 | 5.13 | -0.786 | 10.3 |
| CC(C)(C)C(=O)NCCn1ccc(-c2ccncc2)n1 | -2.96 | 2.74 | -5.12 | 4.58 | 3.33 | 11.4 |  | 21.9 | 1.07 | 2.5 | -2.64 | 9.23 |
| COc1ccc(C(O)CNC(=O)Nc2cc(C)nn2C)cc1 (stereo unspecified) | -8.64 | 5.26 | 3.77 | -0.779 | -9.59 | -1.53 |  | 20.4 | -3.43 | -2.44 | -6.99 | 15.4 |
| CNS(=O)(=O)Cc1ccc(CNc2cncc(-n3cccn3)n2)cc1 | -1.63 | 18.2 | 3.34 | 6.42 | 5.24 | 0 | 16.1% and 14.8% | 18.8 | 7.77 | 24.4 | -12.2 |  |
| CCO[C@@H]1CCN(C(=O)c2ccc[nH]2)[C@@H]1Cc1cnn(C)c1 | -3.08 | 0 | 17.3 | -3.48 | -5.91 | 3.5 |  | 19.4 | 4.25 | 3.85 | -2.5 | 2.56 |
| CCc1nnc2n1CCN(Cc1csc(-c3cnn(C)c3)n1)C2 | -3.51 | 12.5 | -7.81 | 3.08 | -3.79 | -2.21 |  | -7.26 | 5.26 | 0 | 0.402 | 18.6 |
| CN(Cc1cc[nH]n1)C(=O)c1cccc(CCC(C)(C)O)c1 | -4.29 | -2.67 | 0.5 | 1.39 | -5.16 | -0.521 | 6.9% and 8.45% | -13.1 | 0.546 | 3.7 | -5.03 |  |
| Cc1ccc(C(=O)N2CCCC(NC(=O)C(C)C)C2)c(O)c1 (stereo unspecified) | -4.49 | 16.2 | -12.8 | 11.8 | 3.87 | -4.41 |  | 6.82 | 8.37 | 25.9 | -10.5 | 11.9 |
| CSC(C)(C)CNC(=O)NC1CCSCC1 | -4.83 | 13.3 | -5.19 | 18.2 | 8.47 | 5.73 |  | 4.48 | 0.546 | 11.1 | -6.59 | 6.63 |
| CCc1nc(C2CCCN(C(=O)CCn3ccccc3=O)C2)no1 (stereo unspecified) | -2.1 | 0 | -7.52 | -0.82 | 8.08 | -1.15 |  | -13.7 | -0.49 | 0 | 2.66 | 1.34 |
| Cc1ncsc1C(=O)N1CCCC(c2noc(C(C)C)n2)C1 (stereo unspecified) | -4.54 | 15.3 | -8.18 | 26.1 | 2.43 | 33.5 |  | 7.22 | 6.32 | 15.4 | -10.2 | 15.3 |
| O=C(c1ccncc1)N1CCC(c2nc(O)cc(-c3ccncc3)n2)C1 (stereo unspecified) | -4.75 | 21.3 | 0.106 | -1.99 | 0.984 | -2.1 | 6.33% and 4.26% | 4.05 | 6.38 | 14.1 | -6.07 |  |
